The values below come from PubChem BioAssay (NCI).

The panel holds about 83,000 compounds, 20% with a hit somewhere; the sample as a whole holds those more often.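 Assay: single dose, 48 h. Readout: percent growth (0 = no net growth; negative = cell death). Active: <10.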 A number with no mark means an inactive call. The source made the active and inactive calls.

For this test, the system named is HOP-62 NSCLC. Nature of the test: NCI-60 one-dose screen, 48 h (100 = growth as untreated, 0 = no growth, -100 = all killed). Particulars: 10 µM unless noted. The protocol:
Growth inhibition of the HOP-62 human Non-Small Cell Lung tumor cell line is measured as a screen for anti-cancer activity. Cells are grown in 96 well plates and exposed to the test compound for 48 hours. Compounds are tested at a single concentration, which is 10^-5 M for most compounds. The reported endpoint is percent growth (GI% or GIPRCNT), where numbers from 0 - 100% represent growth inhibition, and numbers from -100% - 0 represent cell death. For example, a value of 40 represents 60% growth inhibition. A value of 0 means no net growth occurred over the course of the experiment. A value of -40 indicates 40% of cells at the beginning of the experiment died by the end of the experiment. A value of -100 means all cells are dead at the end of the experiment.
NCI-60 Human Tumor Cell Lines Screen was performed using the standard one-dose NCI protocol, which is described in more detail at https://dtp.cancer.gov/discovery_development/nci-60/default.htm.
Compounds with GIPRCNT values below 10 were considered active. Activity score was based on GIPRCNT using the following formula: […]
Score is 0 for GIPRCNT values of 100 or above, 50 for GIPRCNT values of 0, and 100 for GIPRCNT values of -100.
Regarding `COc1cccc(/C=C/C(=O)c2cc3c(N)c(C(=O)Nc4cccc5ccccc45)sc3nc2C)c1`, the growth was 25%.

For `CN1CCN(Cc2ccc(NC(=O)c3cncc(C#Cc4cnc5ccc(Cl)nn45)c3)cc2C(F)(F)F)CC1`, the growth is -15.7% (active).

On to `Cc1nnc(-c2ccc3c(c2)nc(/C=C/c2ccccc2)n3C2CCCCC2)o1`, for which the growth is 83%.

With `COc1ccc(/C=C/C(=O)c2ccc(NC(=O)CSc3nc4c([nH]3)c(=O)n(C)c(=O)n4C)cc2)cc1OC`, the growth was 89.5%.

For `Cc1nc2cc(O)c(O)cc2cc1Oc1ccc(NC(=O)Nc2ccc(Cl)c(Cl)c2)cc1`, the growth was 35.7%.

For the molecule `COc1ccc(C#Cc2ccc(=O)oc2-c2cc(OC)c(OC)c(OC)c2)cc1O`, the growth was 28.6%.

With `CCOC(=O)c1c(C)c2c(n1Cc1ccccc1)CSCC2=O`, the growth is -25.9% [100 µM] (active).

With `O=C(/C=C/c1ccc(Cl)cc1)c1cccc(OCCCOc2cccc(C(=O)/C=C/c3ccc(Cl)cc3)c2)c1`, the growth is 107%.

For `CC1(C)N=C(N)N=C(N)N1c1cccc(CCc2ccccc2)c1`, the growth is 45%.

As to `C[C@H](C(=O)N(CCc1ccc(Cl)c(Cl)c1)Cc1cncs1)[C@@H]1CC[C@H](C[C@H](C)n2cc(CN3CCC(c4ccc(Cl)cc4)CC3)nn2)O1`, the growth is 101%.

`C=C(CNCCO)[C@@H]1CC[C@]2(CO)CC[C@]3(C)[C@H](CC[C@@H]4[C@@]5(C)CCC(N)C(C)(C)[C@@H]5CC[C@]43C)[C@@H]12` (stereo not given in full): the growth was 71.4%.

For `O=C(C1=Cc2cc3ccccc3n2Cc2cnnn21)c1ccc(O)cc1`, the growth is 55.7%.

In the case of `COc1ccc(C(=O)/C=C/c2ccc(N3CCCCC3)cc2)cc1OC`, the growth is 98.3%.

For `Cc1ccc2nc(NC(=O)CSc3nc(-c4ccccc4)c(C#N)c4nnnn34)sc2c1`, the growth is 97.4%.

In the case of `COc1ccc(C2CC(c3cc(OC)c(OC)c(OC)c3)=NO2)cc1OCCCCOc1cc2c(cc1OC)C(=O)N1CCC[C@H]1C=N2` (stereo not given in full), the growth was 22.8%.

Regarding `C=C1C(=O)O[C@H]2[C@H]1CC/C(CNC(=O)c1c[nH]c3ccc(F)cc13)=C\CC[C@@]1(C)O[C@@H]21`, the growth was 70.6%.

Take `C=C(c1ccc(OC)c(/C=C/C(=O)c2ccc3c(c2)OCO3)c1)c1cc(OC)c(OC)c(OC)c1`: the growth was 36%.

Regarding `NS(=O)(=O)c1ccc(-c2cc(-c3nnc(SCC(=O)Nc4ccc(C(=O)/C=C/c5ccc(Cl)cc5)cc4)n3-c3ccccc3)c3ccccc3n2)cc1`, the growth is 100%.

For the molecule `Cc1c2ccncc2c(C)c2c1c1cc(CO)ccc1n2C`, the growth is -19.6% (active).

In the case of `C=CCOC(=O)C1=C(C)N(CC)C(=O)NC1c1c(Cl)n(C)c2ccccc12` (stereo not given), the growth is 103%.

`CC1C(/C=N/NC(N)=S)C(C#N)(C#N)C1(C#N)C#N` (stereo not given): the growth was 105%.

Regarding `Cc1ccc2c(=O)cc(C(=O)Nc3sc4c(c3C(=O)NCc3cccnc3)CCCC4)oc2c1C`, the growth is 104%.

`CCN1C(=O)N(CC)C2C1NN=c1s/c(=C3\C(=O)N(CC(C)C)c4ccccc43)c(=O)n12` (stereo not given): the growth was 45.6%.

As to `O=c1c2c3c(sc2n2c(-c4cc(-c5ccccc5)no4)nnc2n1Cc1ccccc1)CCCC3`, the growth is 92.5%.

With `CN(C)c1ccc(/C=C(\C#N)c2cc3ccccc3[nH]2)cc1`, the growth is 28.7%.

Consider `C=C1C(=O)O[C@H]2[C@H]1CC/C(COC(=O)CSCSCC(=O)OC/C1=C/CC[C@@]3(C)O[C@H]3[C@H]3OC(=O)C(=C)[C@@H]3CC1)=C\CC[C@@]1(C)O[C@@H]21`, for which the growth is 82.7%.

With `O=C(Nc1ccccc1O)c1ccc(CNC(=O)c2ccsc2Nc2ccnc(C(F)(F)F)c2)cc1`, the growth was 47.6%.

On to `CC(C)=CCNc1ncnc2c1ncn2C1OC(CO)C(O)C1O` (stereo not given), for which the growth is -17.3% [1 mM] (active).

On to `CN1CCN(CCOc2ccc(-c3cnc4c(-c5cccc(F)c5F)cnn4c3)cc2)CC1`, for which the growth was 106%.

For the molecule `CCOC(=O)C1=C(C)C(Cl)=N/C1=C\c1[nH]c(Cl)c(C)c1C(=O)OCC`, the growth was 96.5%.

Consider `COc1ccc(/C=C(/C(=O)n2cnnn2)c2cc(OC)c(OC)c(OC)c2)cc1`, for which the growth is 25.6%.

Turning to `COc1cc(C2C(C(=O)OCc3ccccc3)=C(C)NC(C)=C2C(=O)OCc2ccccc2)cc(OC)c1OC`, the growth was 51%.

Take `Nc1nc2c(c3ncccc13)C(c1cccc(Cl)c1)Cc1ncccc1-2` (stereo not given): the growth is 20.1%.

Regarding `O=C(c1c[nH]c2ccccc12)c1n[nH]c(=S)n1-c1cccc(Br)c1`, the growth is 81.7%.

Turning to `Cc1nc2ccccc2c(/C=C/c2ccccc2)c1C(=O)/C=C/c1ccccc1`, the growth is 6.52% (active).

With `CCN(CC)CCCN1C(=O)c2c(c(C)c3c(oc4ccc(O)cc43)c2C)C1=O`, the growth was 89.9%.

With `C/C=C(/C)n1cnc2c(Nc3ccccn3)nc(Cl)nc21`, the growth was 102%.

For `Cc1ncc(C(=O)Nc2ccc(CN3CCN(C)CC3)c(C(F)(F)F)c2)cc1C#Cc1cnc(N)c2ncccc12`, the growth is 20.6%.

In the case of `Cc1ccc(S(=O)(=O)OCCCOS(=O)(=O)c2ccc(C)cc2)cc1`, the growth was 113%.

For `CC1=C2[C@@H](CC1)[C@]1(C)O[C@@](c3ccccc3)(C[C@H]1OC(=O)CO)[C@H]2OC(=O)/C=C/c1ccccc1`, the growth was 100%.
